Parameters in all cases: scale not given: direction of the effect not stated beside the values
In assay [1] the target is Protein translocase subunit SecA (Escherichia coli (strain K12)) (UniProt P10408). Put plainly: Assay to Identify E. coli SecA ATPase Inhibitors. The format is functional. The conditions noted are these: 30 µM.
The target in assay [2] is T1, Ubiquitin-activating enzyme e1, putative (Leishmania donovani (strain BPK282A1)) (UniProt E9BSI1).
T1 sequence (whole entry): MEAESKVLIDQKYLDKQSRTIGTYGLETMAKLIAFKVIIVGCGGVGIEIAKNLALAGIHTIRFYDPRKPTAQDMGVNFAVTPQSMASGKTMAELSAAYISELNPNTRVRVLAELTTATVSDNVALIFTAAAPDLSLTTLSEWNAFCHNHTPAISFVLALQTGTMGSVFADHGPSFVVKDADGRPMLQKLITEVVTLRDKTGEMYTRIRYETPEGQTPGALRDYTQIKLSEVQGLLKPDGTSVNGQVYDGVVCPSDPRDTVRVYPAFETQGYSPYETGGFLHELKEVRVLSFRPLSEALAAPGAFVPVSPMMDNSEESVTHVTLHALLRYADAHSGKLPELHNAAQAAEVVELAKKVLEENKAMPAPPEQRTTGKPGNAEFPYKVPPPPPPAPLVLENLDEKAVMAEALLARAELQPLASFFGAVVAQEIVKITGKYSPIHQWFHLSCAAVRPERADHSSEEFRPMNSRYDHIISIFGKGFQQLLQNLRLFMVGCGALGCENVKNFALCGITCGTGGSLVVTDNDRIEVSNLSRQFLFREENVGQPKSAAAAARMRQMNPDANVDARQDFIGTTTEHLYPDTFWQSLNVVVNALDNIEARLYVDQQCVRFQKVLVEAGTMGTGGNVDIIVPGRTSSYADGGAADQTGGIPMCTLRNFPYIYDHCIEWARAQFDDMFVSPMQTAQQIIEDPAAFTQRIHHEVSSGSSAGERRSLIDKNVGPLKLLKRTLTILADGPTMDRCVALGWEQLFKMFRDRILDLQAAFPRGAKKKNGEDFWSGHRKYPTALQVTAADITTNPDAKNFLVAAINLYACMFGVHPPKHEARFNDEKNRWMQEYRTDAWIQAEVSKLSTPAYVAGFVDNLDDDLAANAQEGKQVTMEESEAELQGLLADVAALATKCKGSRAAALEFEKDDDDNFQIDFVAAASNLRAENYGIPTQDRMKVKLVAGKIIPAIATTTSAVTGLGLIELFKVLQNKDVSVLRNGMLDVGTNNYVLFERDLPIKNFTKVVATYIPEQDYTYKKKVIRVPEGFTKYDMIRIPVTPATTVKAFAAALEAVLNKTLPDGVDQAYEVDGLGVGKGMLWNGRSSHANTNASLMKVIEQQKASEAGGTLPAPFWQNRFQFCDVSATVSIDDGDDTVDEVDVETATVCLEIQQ
Put plainly: Leishmania donovani Ubiquitin Activating Enzyme (LdE1). It counts as functional. The conditions noted are these: 30 µM.

The target in assay [3] is AMP-activated protein kinase, AMPK (Homo sapiens) (UniProt P54646+O43741+P54619+Q9UGJ0+Q9Y478+Q13131+Q9UGI9). Put plainly: AMP-dependent Kinase enzyme assay. An in vitro enzyme assay that detects ADP turnover that is directly proportional to AMPK activity. This uses naive AMPK that is activated during the assay with MK-8722. The format is functional. The conditions noted are these: 30 µM.

In assay [4] the target is Sialic acid-binding Ig-like lectin 9 (Homo sapiens) (UniProt Q9Y336). Kind of assay: Hs-Siglec9 ALPHAscreen SOP 20170721. The conditions noted are these: 10 µM. A general note: In Alpha technology, singlet oxygen from a donor bead excites a nearby acceptor bead.
Another assay deals with Trypanosoma cruzi. Put plainly: Trypanosoma cruzi phosphomannomutase and mannose-1-phosphate guanylyltransferase assay. The format is functional. The conditions noted are these: 10 µM.
For assay [5], the target named is T2, Arginase-2, mitochondrial (Homo sapiens) (UniProt P78540).
T2 sequence (whole entry): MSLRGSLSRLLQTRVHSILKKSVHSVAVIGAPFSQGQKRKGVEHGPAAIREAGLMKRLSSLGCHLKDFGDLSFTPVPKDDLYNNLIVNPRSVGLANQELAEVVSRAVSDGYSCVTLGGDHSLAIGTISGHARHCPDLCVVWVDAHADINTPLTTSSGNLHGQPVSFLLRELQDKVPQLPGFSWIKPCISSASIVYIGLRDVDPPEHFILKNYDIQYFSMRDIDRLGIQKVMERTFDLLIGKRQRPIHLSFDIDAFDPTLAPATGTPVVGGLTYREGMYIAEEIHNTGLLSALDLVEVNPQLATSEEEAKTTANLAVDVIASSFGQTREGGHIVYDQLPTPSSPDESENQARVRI
Kind of assay: in vitro enzyme assay to detect the production of urea directly proportional to the activity of Arginase II. Note: in the data most compounds retested in dose-response had high values. It counts as functional. The conditions noted are these: 33.3 µM.

The target in assay [6] is T3, Proteasome subunit beta (Trypanosoma cruzi) (UniProt O96673).
T3 sequence (whole entry): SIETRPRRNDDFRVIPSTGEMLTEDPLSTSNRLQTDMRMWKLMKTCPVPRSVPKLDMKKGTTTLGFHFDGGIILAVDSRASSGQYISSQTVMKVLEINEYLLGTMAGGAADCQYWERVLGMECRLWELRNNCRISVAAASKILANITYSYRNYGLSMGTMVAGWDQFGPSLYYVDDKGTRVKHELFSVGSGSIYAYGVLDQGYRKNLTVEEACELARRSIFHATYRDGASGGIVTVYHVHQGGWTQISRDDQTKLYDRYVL
Kind of assay: Trypanosoma cruzi proteasome chymotrypsin-like activity (TcProtChymo) assay. Note: in the data most compounds retested in dose-response had high values. The format is functional. The conditions noted are these: 9.37 µM.

For another assay, the species on record is Homo sapiens. Put plainly: To identify inhibition of the IFN signalling (Jak-Stat) pathway via expression of an eGFP reporter gene under the control of an IFN-stimulated response element (ISRE) containing MxA promoter. The format is functional. The conditions noted are these: 30 µM.
For assay [7], the target named is T4, Tyrosyl-tRNA synthetase, putative (Trypanosoma cruzi (strain CL Brener)) (UniProt Q4DSP6).
T4 sequence (whole entry): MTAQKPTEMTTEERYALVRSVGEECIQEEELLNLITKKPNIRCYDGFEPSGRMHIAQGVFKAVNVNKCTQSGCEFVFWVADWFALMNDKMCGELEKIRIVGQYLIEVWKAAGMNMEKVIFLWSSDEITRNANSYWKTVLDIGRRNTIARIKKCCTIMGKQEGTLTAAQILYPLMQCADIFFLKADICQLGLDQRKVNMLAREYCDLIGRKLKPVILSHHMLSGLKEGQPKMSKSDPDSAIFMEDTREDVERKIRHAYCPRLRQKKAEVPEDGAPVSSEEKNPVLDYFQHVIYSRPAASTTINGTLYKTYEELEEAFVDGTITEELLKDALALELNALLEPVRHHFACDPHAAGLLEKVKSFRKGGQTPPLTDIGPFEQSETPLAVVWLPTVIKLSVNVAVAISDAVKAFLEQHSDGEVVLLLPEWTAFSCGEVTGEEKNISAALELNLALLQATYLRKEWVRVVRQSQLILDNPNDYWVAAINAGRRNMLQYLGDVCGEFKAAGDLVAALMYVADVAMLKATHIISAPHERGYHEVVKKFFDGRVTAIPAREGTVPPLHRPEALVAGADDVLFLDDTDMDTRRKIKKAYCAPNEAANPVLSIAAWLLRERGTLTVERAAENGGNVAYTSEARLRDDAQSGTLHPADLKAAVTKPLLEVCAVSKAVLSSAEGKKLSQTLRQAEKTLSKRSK
Kind of assay: Trypanosoma cruzi tyrosyl tRNA synthetase (TcYRS) _High Tyrosine SOP. Note: in the data most compounds retested in dose-response had high values. The format is functional. The conditions noted are these: 30 µM.

Assay [8] concerns the target T4, Tyrosyl-tRNA synthetase, putative (Trypanosoma cruzi (strain CL Brener)). Put plainly: Trypanosoma cruzi tyrosyl tRNA synthetase (TcYRS) SOP. It counts as functional. The conditions noted are these: 30 µM.
Assay [9] concerns the target Chromo domain-containing protein 1 (Saccharomyces cerevisiae (strain ATCC 204508 / S288c) (Baker's yeast)) (UniProt P32657). Put plainly: ScCHD-1 Enzyme Inhibition Assay. Note: in the data most compounds retested in dose-response had high values. The conditions noted are these: 30 µM. It counts as functional.

Drawing on ChEMBL document CHEMBL3988442, “University of Dundee, Small-Polar-MMV Screening Library” (2021), this text covers Percent Effect for eight compounds.

For some of these results: Measured potencies and affinities stand elsewhere.

Sequence of Protein translocase subunit SecA (Escherichia coli (strain K12)) (P10408 whole entry): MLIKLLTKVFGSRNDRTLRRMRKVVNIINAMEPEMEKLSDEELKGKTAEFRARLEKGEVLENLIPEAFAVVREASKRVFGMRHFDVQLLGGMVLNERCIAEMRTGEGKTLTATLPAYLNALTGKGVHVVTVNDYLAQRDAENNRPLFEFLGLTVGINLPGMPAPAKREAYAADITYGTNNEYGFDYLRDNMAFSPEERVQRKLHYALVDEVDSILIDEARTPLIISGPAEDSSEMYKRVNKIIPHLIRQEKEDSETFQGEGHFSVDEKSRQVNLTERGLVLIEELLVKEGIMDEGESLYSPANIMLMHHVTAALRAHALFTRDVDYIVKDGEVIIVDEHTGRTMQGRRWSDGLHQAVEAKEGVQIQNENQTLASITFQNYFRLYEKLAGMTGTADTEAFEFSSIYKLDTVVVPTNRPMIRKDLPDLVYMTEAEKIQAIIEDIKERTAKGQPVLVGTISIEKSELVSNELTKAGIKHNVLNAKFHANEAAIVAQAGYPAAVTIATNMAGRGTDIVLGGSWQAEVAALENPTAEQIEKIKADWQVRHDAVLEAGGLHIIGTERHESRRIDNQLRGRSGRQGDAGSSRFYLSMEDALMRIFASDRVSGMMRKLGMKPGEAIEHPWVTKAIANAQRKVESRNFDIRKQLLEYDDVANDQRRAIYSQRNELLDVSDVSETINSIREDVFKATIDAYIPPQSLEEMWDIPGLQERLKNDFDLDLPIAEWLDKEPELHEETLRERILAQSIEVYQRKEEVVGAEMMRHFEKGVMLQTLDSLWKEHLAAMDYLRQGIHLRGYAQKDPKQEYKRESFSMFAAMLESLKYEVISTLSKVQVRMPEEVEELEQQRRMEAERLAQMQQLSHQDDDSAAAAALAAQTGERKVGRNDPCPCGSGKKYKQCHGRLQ
Sequence of Sialic acid-binding Ig-like lectin 9 (Homo sapiens) (Q9Y336 whole entry): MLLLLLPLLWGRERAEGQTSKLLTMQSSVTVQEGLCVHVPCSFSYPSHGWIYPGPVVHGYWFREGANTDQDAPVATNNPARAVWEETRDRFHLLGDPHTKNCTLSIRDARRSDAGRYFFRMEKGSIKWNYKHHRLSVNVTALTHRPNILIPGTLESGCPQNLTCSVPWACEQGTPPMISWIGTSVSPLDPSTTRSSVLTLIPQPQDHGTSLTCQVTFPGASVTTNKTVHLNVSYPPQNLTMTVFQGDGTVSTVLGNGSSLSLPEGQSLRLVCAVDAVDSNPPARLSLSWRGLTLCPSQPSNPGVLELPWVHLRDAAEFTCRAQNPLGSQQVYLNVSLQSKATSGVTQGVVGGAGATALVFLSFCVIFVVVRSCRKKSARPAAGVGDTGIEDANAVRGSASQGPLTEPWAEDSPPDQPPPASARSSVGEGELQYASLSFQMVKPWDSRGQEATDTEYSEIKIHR
Sequence of Chromo domain-containing protein 1 (Saccharomyces cerevisiae (strain ATCC 204508 / S288c) (Baker's yeast)) (P32657 whole entry, the tested form may be a part): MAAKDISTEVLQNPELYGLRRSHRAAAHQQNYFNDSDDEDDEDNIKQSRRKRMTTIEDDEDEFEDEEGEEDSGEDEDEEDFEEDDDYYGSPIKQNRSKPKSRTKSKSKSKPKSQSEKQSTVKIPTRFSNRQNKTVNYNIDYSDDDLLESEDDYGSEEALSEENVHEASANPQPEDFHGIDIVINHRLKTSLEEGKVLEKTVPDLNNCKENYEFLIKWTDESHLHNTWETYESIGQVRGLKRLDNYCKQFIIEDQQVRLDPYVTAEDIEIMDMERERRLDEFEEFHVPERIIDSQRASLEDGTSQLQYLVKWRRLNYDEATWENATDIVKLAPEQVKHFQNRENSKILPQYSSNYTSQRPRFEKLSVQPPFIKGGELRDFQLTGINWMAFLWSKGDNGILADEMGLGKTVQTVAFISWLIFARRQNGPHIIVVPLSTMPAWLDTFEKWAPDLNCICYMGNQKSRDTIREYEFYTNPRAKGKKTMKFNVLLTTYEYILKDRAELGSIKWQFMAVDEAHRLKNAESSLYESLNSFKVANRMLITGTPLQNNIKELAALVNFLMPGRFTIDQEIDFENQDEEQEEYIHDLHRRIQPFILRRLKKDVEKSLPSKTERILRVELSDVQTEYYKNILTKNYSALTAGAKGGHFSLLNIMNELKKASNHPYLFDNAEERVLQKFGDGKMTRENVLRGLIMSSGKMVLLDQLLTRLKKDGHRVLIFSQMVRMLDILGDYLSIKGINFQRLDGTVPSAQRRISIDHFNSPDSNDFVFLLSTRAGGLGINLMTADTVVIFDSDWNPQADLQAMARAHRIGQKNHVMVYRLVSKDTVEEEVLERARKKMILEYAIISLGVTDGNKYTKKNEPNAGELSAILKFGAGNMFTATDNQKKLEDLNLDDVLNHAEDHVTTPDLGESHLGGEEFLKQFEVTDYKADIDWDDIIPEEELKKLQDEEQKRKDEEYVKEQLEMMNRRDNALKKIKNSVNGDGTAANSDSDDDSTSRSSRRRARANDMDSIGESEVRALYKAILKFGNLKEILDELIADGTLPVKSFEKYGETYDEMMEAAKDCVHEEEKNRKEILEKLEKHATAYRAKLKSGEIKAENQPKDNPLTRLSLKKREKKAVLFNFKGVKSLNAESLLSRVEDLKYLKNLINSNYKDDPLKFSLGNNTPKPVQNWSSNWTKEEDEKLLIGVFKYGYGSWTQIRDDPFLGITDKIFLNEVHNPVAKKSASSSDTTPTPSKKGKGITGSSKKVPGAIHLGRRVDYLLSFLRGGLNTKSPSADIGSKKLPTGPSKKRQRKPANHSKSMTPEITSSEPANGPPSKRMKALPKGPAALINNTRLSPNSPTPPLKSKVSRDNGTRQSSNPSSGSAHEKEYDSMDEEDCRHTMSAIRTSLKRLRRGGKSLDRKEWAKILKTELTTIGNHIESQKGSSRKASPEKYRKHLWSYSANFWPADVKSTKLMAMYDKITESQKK

Regarding `CCc1nc(CCNC(=O)NC2CC2)sc1C`, the Percent Effect was -5.62% in assay [1]; 0% in assay [2]; -1.43% in assay [3]; -3.96% in assay [4]; 0% in the assay with Trypanosoma cruzi; 1.67% in assay [5]. Further, the Percent Effect in assay [6] was 9.89%; in the assay listed under Homo sapiens, 5.25%; in [7], 6.93%; in [8], -1.22%; in [9], -6.36%.

With `Cc1ccc(CN2CCC3(CC(C(=O)NCC4CC4)=NO3)C2)cc1C` (stereo not drawn), the Percent Effect was -4.16% in assay [1]; 2.67% in assay [2]; 7.69% in assay [3]; -4.65% in [4]; -4.05% with Trypanosoma cruzi; -64% in assay [5]. Further, the Percent Effect in assay [6] was 0.684%; in the assay filed under Homo sapiens, 2%; in [7] it was 0%; in assay [8], 7.5%; in assay [9], -7.33%.

On to `C=Cn1ncc(CN2C[C@@H]3CCCN3C[C@H]2CCSC)c1C`, for which the Percent Effect was -0.255% in assay [1]; 1.35% in assay [2]; 5.26% in assay [3]; 9.13% in assay [4]; 4.94% in the assay on Trypanosoma cruzi; -1.16% in [5]. Besides, the Percent Effect in assay [6] is 9.36%; in the assay filed under Homo sapiens, 15.9%; in assay [7], 1.07%; in [8] it was 1.3%; in [9] it was -6.62%.

For the compound `CN(Cc1ccsc1)C(=O)Nc1ccc(S(C)(=O)=O)nc1`, the Percent Effect in assay [1] is -2.7%; in assay [2] it was 22.8%; in [3] it was -11.6%; in [4] it was -5.34%; with Trypanosoma cruzi it was 4.63%; in [5] it was -3.04%. In addition, the Percent Effect is 10.6% in [6]; 5.01% in the assay filed under Homo sapiens; 9.36% in assay [7]; 24.1% in assay [8]; -6.57% in [9].

On to `CN(C)C(=O)N1CCN(Cc2nnc(C(C)(C)C)o2)CC1`, for which the Percent Effect in assay [1] was -0.665%; in assay [2], -5.41%; in [3], 0.51%; in [4], 3.54%; with Trypanosoma cruzi, 0%; in [5], 1.91%. Besides, the Percent Effect in assay [6] was 1.55%; in the assay filed under Homo sapiens it was -1.07%; in assay [7], -1.59%; in [8], 0%; in assay [9], -0.0145%.

As to `CN(CC(F)(F)F)C(=O)C1CSCN1C(=O)OC(C)(C)C` (stereo not drawn), the Percent Effect was -2.64% in assay [1]; 2.74% in assay [2]; -4.74% in assay [3]; -3.23% in assay [4]; -3.33% in the assay on Trypanosoma cruzi; 2.27% in assay [5]. The Percent Effect in [6] was 11.9%; in the assay filed under Homo sapiens, 2.3%; in [7], 1.07%; in assay [8] it was 7.5%; in assay [9], -1.01%.

Turning to `CC(C)(C(=O)NCC1CC1)c1ccccc1F`, the Percent Effect in assay [1] was -8.21%; in assay [2], 4.17%; in [3], -4.88%; in assay [4], 2.97%; in the assay with Trypanosoma cruzi, -4.18%; in assay [5] it was 0.442%. Further, the Percent Effect in assay [6] is 15.6%; in the assay listed under Homo sapiens it was -2.36%; in assay [7] it was 2.1%; in assay [8] it was 2.56%; in assay [9], -3.44%.

As to `CCn1cc(NC(=O)NCC(O)CN2CCc3ccccc3C2)cn1` (stereo not drawn), the Percent Effect in assay [1] is -1.09%; in assay [2] it was 23.4%; in [3], -8.59%; in assay [4], -13.8%; in the assay on Trypanosoma cruzi it was -0.0979%; in assay [5], -6.53%. Also, the Percent Effect in [6] was 18.2%; in the assay listed under Homo sapiens, 34.1%; in assay [7], 8.57%; in assay [8] it was 30.6%; in assay [9], -18.1%.
